Screens: PubChem, The Scripps Research Institute Molecular Screening Center
Compounds with a hit are over-represented: about 1.9% of the library has one in this group of screens.
LYPLA2 counter: counter-screen for PME1 inhibitors: inhibitors of human LYPLA2. O95372. recombinant LYPLA2, FP-Rh probe fluorescence polarization. inhibition, % at 5.9 µM. 0.38% of 320,000 active;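 active means inhibition above the screen-wide mean plus 3 SD, limit set per campaign, cut at about 26% in these data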;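 further: 0% = LYPLA2 with DMSO and 100% = wells lacking LYPLA2 enzyme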
LYPLA1 counter: LYPLA1 (human) inhibition in PME1 counter-screen. O75608. recombinant LYPLA1, FP-Rh probe fluorescence polarization. inhibition, % at 5.9 µM. 0.16% of 320,000 active. AID 2174;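 active means inhibition above the mean of all tested compounds plus 3 SD, set per campaign, cut at about 14% in these data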;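 further: inhibitors block serine hydrolase probe labeling of LYPLA1 so polarization falls; 0% = enzyme with DMSO and 100% = wells lacking LYPLA1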
PREPL inhibitor: inhibits the human prolyl oligopeptidase-like enzyme; Q4J6C6; recombinant PREPL, fluorescence polarization activity-based probe; inhibition, % at 5.96 µM; 0.68% of 320,000 active;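 further: 0% = enzyme with DMSO and 100% = wells lacking enzyme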
GSTO1 inh: counter-screen for RBBP9 inhibitors: inhibitors of human GSTO1 | P78417 | recombinant GSTO1, activity-based probe fluorescence polarization | inhibition, % at 5.96 µM | 1.1% of 300,000 active | AID 1974;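 active means inhibition above the campaign mean inhibition plus 3 SD, cut at about 35% in these data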;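 further: 0% = GSTO1-1 with DMSO and 100% = wells lacking GSTO1-1 enzyme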
PME-1 primary: blocks human protein phosphatase methylesterase 1. Q9Y570. recombinant PME-1, FP-Rh probe fluorescence polarization. inhibition, % at 5.9 µM. 0.53% of 320,000 active;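 active means inhibition above the campaign mean of all compounds plus 3 SD, cut at about 26% in these data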;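 further: competitive labeling of PME-1 active site by serine hydrolase directed probe; 0% = PME-1 with DMSO and 100% = wells lacking PME-1 enzyme; inhibitors block probe labeling so polarization falls and inhibition rises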
Target sequence (Q9Y570 whole entry, looked up): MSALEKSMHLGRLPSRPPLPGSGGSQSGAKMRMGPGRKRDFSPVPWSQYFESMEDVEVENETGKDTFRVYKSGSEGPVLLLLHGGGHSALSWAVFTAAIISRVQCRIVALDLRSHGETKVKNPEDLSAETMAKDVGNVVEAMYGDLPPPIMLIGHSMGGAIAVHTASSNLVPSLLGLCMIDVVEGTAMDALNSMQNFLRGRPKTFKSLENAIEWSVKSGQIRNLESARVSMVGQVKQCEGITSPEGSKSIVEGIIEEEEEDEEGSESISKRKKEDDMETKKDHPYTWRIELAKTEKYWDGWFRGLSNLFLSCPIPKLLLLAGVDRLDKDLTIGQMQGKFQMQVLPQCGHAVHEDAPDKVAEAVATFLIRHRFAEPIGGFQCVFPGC
Fam108B counter: Fam108B inhibition, counter-screen for RBBP9 inhibitors | recombinant Fam108B, FP-Rh probe fluorescence polarization | inhibition, % at 9.51 µM | 0.33% of 300,000 active | AID 1947;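 active means inhibition above the screen mean inhibition plus 3 SD, computed separately per campaign, cut at about 18% in these data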;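 further: inhibitors lower polarization as less probe binds the enzyme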
Fam108b inh conf: confirmation of mouse Fam108b serine hydrolase inhibitors; inhibition, % at 9.51 µM; shares compounds with Fam108B counter; AID 1978; recombinant Fam108b, FP-Rh probe fluorescence polarization; 44% of 930 active;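 active means inhibition above a limit from the primary screen, the mean over all compounds plus 3 SD, cut at about 19% in these data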;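 further: 0% = median of active Fam108b wells and 100% = catalytically dead S170A mutant; inhibitors free the probe so polarization falls as inhibition rises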
Fam108b inh: inhibits mouse Fam108b in gel-based ABPP. shares compounds with Fam108B counter. recombinant Fam108b, fluorophosphonate probe. 44% of 260 active. inhibition, % at 20 µM; in the data active means inhibition above about 40%
GSTO1 inh conf: GSTO1 (human) inhibition, confirmation; shares compounds with GSTO1 inh; recombinant GSTO1, probe fluorescence polarization; inhibition, % at 5.96 µM; 54% of 2,400 active;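 active means inhibition above the primary screen's cutoff, its mean inhibition plus 3 SD, cut at about 35% in these data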;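 further: loss of polarization as inhibitors block binding of rhodamine sulfonate ester activity probe; 0% = GSTO1 with DMSO and 100% = wells lacking GSTO1 enzyme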
LYPLA1 confirm: LYPLA1 (human) inhibition, confirmation counter-screen; recombinant LYPLA1, FP-Rh probe fluorescence polarization; AID 2233; inhibition, % at 5.9 µM; shares compounds with LYPLA1 counter; 69% of 480 active;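 active means mean inhibition across replicates above the hit cutoff set in the primary screen, cut at about 15% in these data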;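 further: loss of FP-Rh probe labeling of LYPLA1 seen as lower polarization; 0% = LYPLA1 with DMSO and 100% = wells lacking LYPLA1 enzyme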
LYPLA2 confirm: LYPLA2 (human) inhibition, confirmation counter-screen; shares compounds with LYPLA2 counter; recombinant LYPLA2, FP-Rh probe fluorescence polarization; inhibition, % at 5.9 µM; 72% of 1,100 active;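 active means mean inhibition across replicates above the hit cutoff set in the primary screen, cut at about 26% in these data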;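 further: blocked labeling of the enzyme by serine hydrolase FP-Rh probe lowers polarization; 0% = enzyme with DMSO and 100% = wells lacking LYPLA2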
PREPL inh cf: confirmation of human PREPL enzyme inhibitors. shares compounds with PREPL inhibitor. recombinant PREPL, fluorescence polarization activity probe. inhibition, % at 5.96 µM. 67% of 2,000 active;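 further: 0% = protein with DMSO and 100% = wells lacking protein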
Numbers without * were called inactive; x = not tested or not shown; + = active, no number. Unless noted, no stated cut-off is given here; in the data, active means inhibition above about 43%; inactive means the rest.

SMILES	LYPLA2 counter	LYPLA1 counter	PREPL inhibitor	GSTO1 inh	PME-1 primary	Fam108B counter	Fam108b inh conf	PREPL inh cf	others
Cc1c(O)ccc(/C=N/Nc2nc(-c3cccnc3)nc3ccccc23)c1O	-23	-17	72*	-114	40*	39*	+	72*
O=C(NCc1ccccc1)c1ccc2c(=O)[nH]c3c(C(=O)NCC4CCCO4)sc(=S)n3c2c1 (stereo not given)	4	7	44*	18	11	34*	20*	64*
O=C(CNC(=O)c1ccccc1)N/N=C/C=C/c1ccccc1	4	1	-5	4	0	-1	x	x
Cc1nc(NC(=O)c2ccccc2)sc1-c1csc(Nc2cccc(F)c2)n1	-26	-19	6	-18	5	10	x	x
N#CCCN(CCC#N)C(=O)C1c2ccccc2Oc2ccccc21	76*	76*	82*	52*	84*	67*	3	5	GSTO1 inh conf=10;LYPLA1 confirm=3;LYPLA2 confirm=3
NS(=O)(=O)c1ccc(CCNC(=O)c2ccc(Cl)s2)cc1	7	1	-6	0	-9	-4	x	x
COc1ccc(NC(=O)CSc2ccc([N+](=O)[O-])cc2)cc1S(=O)(=O)N1CCOCC1	-4	-4	7	x	-4	x	x	x
COc1ccccc1C(=O)NS(=O)(=O)c1ccc(C)cc1	x	x	11	x	x	x	x	x
CCN(CC)c1nc2c3c(nc4c(c3c1C#N)CC(=O)N4c1ccc(Cl)cc1)NC(C)=N2	-4	-10	66*	30	27*	24*	18*	65*
Oc1ccc(/C=N/Nc2nc(-c3cccnc3)nc3ccccc23)c(O)c1	11	-5	58*	-20	52*	52*	2	42
COc1cccc(CNc2cccc3cccnc23)c1O	4	-2	22	26	8	2	x	x
O=C1C(SCCO)=C(SCCO)C(=O)c2ccccc21	31*	3	30	87*	31*	51*	66*	x	Fam108b inh=90*;GSTO1 inh conf=84*;LYPLA2 confirm=55*
O=C(COC(=O)C1CC2CCCC(C1)C2=O)Nc1ccc(Cl)cn1 (stereo not given)	-2	-2	6	x	-2	x	x	x
O=C(O)c1cccc(-c2ccc(/C=N/Nc3ccc([N+](=O)[O-])cc3)o2)c1	31*	10	21	15	33*	23*	20*	x	LYPLA2 confirm=27*
O=C(NN=Cc1cc(Cl)c(O)c(Cl)c1)c1cc2c(ccc3ccccc32)o1	x	x	x	x	x	x	x	x	Fam108b inh=0
Nc1c(S(=O)(=O)O)cc(NC(=O)c2ccccc2)c2c1C(=O)c1ccccc1C2=O	16	14	65*	41*	54*	53*	50*	55*	GSTO1 inh conf=63*
Cc1ccc(S(=O)(=O)/N=C2/C=C(Sc3ncn[nH]3)C(=O)c3ccccc32)cc1	47*	6	6	96*	46*	80*	65*	x	GSTO1 inh conf=88*;LYPLA2 confirm=57*
CCCCCNC(=O)c1ccc2c(=O)[nH]c3c(C(=O)NCC4CCCO4)sc(=S)n3c2c1 (stereo not given)	16	-1	61*	-22	8	21*	12	57*
NNC(=O)c1oc2nc(-c3cccs3)cc(-c3ccco3)c2c1N	4	-1	62*	24	14	24*	24*	65*
